Assay results as given in PubChem BioAssay (NCI).
Where “and” joins values, the source holds several entries; their conditions need not be identical. Equal values may be shown once. The panel holds about 79,000 compounds, 15% with a hit somewhere; the sample as a whole holds those more often. Calls of active or inactive are those of the source. Rule as the data show it: active = growth inhibition above about 70%; inactive = the rest.

Assays:
[1] = NCI Yeast Anticancer Drug Screen. Data for the rad50 strain (AID 155);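 also: 0% = growth of vehicle-only cultures of the same strain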; settings: S. cerevisiae rad50 strain growth inhibition, stronger effect = higher value; at 50.0 µM unless noted
Procedure, shortened: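 Yeast carrying a defined DNA repair defect were exposed to test compounds, and growth was compared with vehicle-treated controls to give percent inhibition.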

[2] = NCI Yeast Anticancer Drug Screen. Data for the mec2-1 strain (AID 157); settings: S. cerevisiae mec2-1 strain, stronger effect = higher value; at 50.0 µM unless noted
Procedure, shortened: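 Growth inhibition is read against vehicle-treated controls after compound exposure of the mec2-1 yeast strain, which is defective in DNA damage repair or cell cycle control.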

[3] = NCI Yeast Anticancer Drug Screen. Data for the sgs1 mgt1 strain (AID 161);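 also: 0% = growth of cultures given vehicle only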; settings: S. cerevisiae sgs1 mgt1 strain, stronger effect = higher value; at 50.0 µM unless noted
Procedure, shortened: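 Growth of a repair-deficient yeast mutant was monitored after compound treatment and expressed as inhibition relative to vehicle-treated cultures.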

[4] = NCI Yeast Anticancer Drug Screen. Data for the cln2 rad14 strain (AID 165);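 also: 0% = growth equal to vehicle treated cultures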; settings: S. cerevisiae cln2 rad14 strain, stronger effect = higher value; at 50.0 µM unless noted
Procedure, shortened: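 Growth inhibition, relative to vehicle-treated controls, is the read-out. The test organism is a yeast strain with defined genetic alterations, cln2 rad14.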

[5] = NCI Yeast Anticancer Drug Screen. Data for the bub3 strain (AID 167); settings: S. cerevisiae bub3 mutant strain, stronger effect = higher value; at 50.0 µM unless noted
Procedure, shortened: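 Compounds were applied to a genetically altered yeast strain carrying a cell-cycle control defect. Growth inhibition was scored against vehicle-treated controls.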

[6] = NCI Yeast Anticancer Drug Screen. Data for the mlh1 rad18 strain (AID 175); settings: S. cerevisiae mlh1 rad18 strain growth inhibition, stronger effect = higher value; at 50.0 µM unless noted
Procedure, shortened: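 Cells of a genetically altered yeast strain, deficient in DNA damage repair, were treated with compound. Their growth was then compared with that of vehicle-treated cultures to give inhibition.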

Measured: growth inhibition

O=S1(=O)CCC12CC1c3ccccc3C2c2ccccc21 (stereo unspecified)
inactive: [1] -6.1% | [2] -6.05% | [3] -11.6% | [4] -2.85% | [5] -11.1% | [6] -6.85%

Cn1cc(C(=O)c2ccccc2)cc(C(=O)c2ccccc2)c1=O
inactive: [1] -3.05% | [2] -12.1% | [3] -6.05% | [4] 1.5% | [5] -15.2% | [6] -36.5%

OC(COc1cccc(C(F)(F)F)c1)CN1CCN(c2ccc(F)cc2)CC1 (stereo unspecified)
active: [1] 86.8% | [2] 88% | [3] 96.3% | [4] 88.5% | [5] 86.4% | [6] 92.2%

O=C(O)CC(O)(c1ccccc1)c1ccccc1
inactive: [1] 0.05% | [2] -1.7% | [3] -5.05% | [4] -7.9% | [5] 1.4% | [6] 0%

OC1CSc2nc3ccccc3n2C1 (stereo unspecified)
inactive: [1] 17.6% | [2] 9.25% | [3] 12.3% | [4] 9.7% | [5] 20.8% | [6] 38.9%

CCOC(=O)/C(C#N)=C/c1cccc([N+](=O)[O-])c1
inactive: [1] 4.9% | [2] 4.8% | [3] 7.05% | [4] -11.6% | [5] 34.1% | [6] 31.2%

c1ccc(NN(Cc2cnccn2)c2ccccc2)cc1
inactive: [1] 9.75% | [2] -2.65% | [3] -24.9% | [4] -29.9% | [5] -56.5% | [6] -12%

O=C(OC1OCC(OCc2ccccc2)C(OCc2ccccc2)C1OCc1ccccc1)c1ccccc1 (stereo unspecified)
inactive: [1] 22.6% | [2] -21.5% | [3] -3.9% | [4] -24.3% | [5] -4.2% | [6] -9.15%

O=C(O)CCC1NCCCO1 (stereo unspecified)
inactive: [1] 1.85% | [2] 3% | [3] 3.7% | [4] -35.1% | [5] -4.15% | [6] 0.75%

CNc1c(F)c(C#N)c(F)c(F)c1C#N
inactive: [1] 9.35% | [2] -6.95% | [3] -16.6% | [4] -8.95% | [5] 0.55% | [6] 1.75%

CCCCCCC(/C=N/NC(=O)CCCCCCCCC(=O)N/N=C/C(=C/c1ccccc1)CCCCCC)=C\c1ccccc1
inactive: [1] 11.4% | [2] 1.85% | [3] -5.95% | [4] -5.05% | [5] -1.45% | [6] 15.9%

COc1ccc(/C(Cc2ccccc2)=N/Nc2ccc([N+](=O)[O-])c([N+](=O)[O-])c2)cc1
inactive: [1] 48.1% | [2] -8.15% | [3] 23.5% | [4] 6.35% | [5] 9.7% | [6] 20.1%

COc1cc(C2c3cc4c(cc3[C@H](OCCN(C)C)[C@@H]3COC(=O)C23)OCO4)cc(OC)c1O (stereo partly specified)
inactive: [4] 67.8%
active: [1] 83.2% | [2] 87.7% | [3] 83.3% | [5] 78.2% | [6] 82.6%

Cc1cn(C2CC(O)C(CO)O2)c(=O)nc1N1CCSCC1 (stereo unspecified)
inactive: [1] 2.5% | [2] -7.05% | [3] -2.6% | [4] -32.8% | [5] -12% | [6] -8.8%

C/C=C1\CC2C=CC1C2 (stereo unspecified) (tested in a mixture with another compound)
inactive: [1] 5.35% | [2] -15.4% | [3] 3.25% | [4] 0.5% | [5] 11.6% | [6] 8.15%

COC(=O)C1CCCC1
inactive: [1] 3.75% | [2] -44% | [3] 16.2% | [4] 9.4% | [5] -2.8% | [6] 22.6%

O=C(O)CCCC1CCC(=O)CC1
inactive: [1] -0.4% | [2] -7.55% | [3] -8.1% | [4] -24.4% | [5] 0.5% | [6] 3.35%

Clc1cccc(/C=N\N=C\c2cccc(Cl)c2)c1
inactive: [1] -4.6% | [2] -7.75% | [3] 6.3% | [4] -8.75% | [5] -1.95% | [6] 5.45%

C#CCN(Cc1ccc2nc(-c3ccccc3)c(Cl)nc2c1)c1cc(OC)c(OC)c(OC)c1
inactive: [1] 14.8% | [2] -12.6% | [3] -16.9% | [4] -23.4% | [5] -26.1% | [6] 4.75%

CSc1ncn(C)c1C(N)=O
inactive: [1] 0.1% | [2] 4.25% | [3] 1.5% | [4] -5.2% | [5] -3.25% | [6] 11.2%

COc1ccc(Nc2nc3ccccc3nc2-c2cccs2)cc1OC
inactive: [1] -5.8% | [2] -2% | [3] 13.9% | [4] 9.3% | [5] -0.7% | [6] -23.4%

COc1cc(Br)c(CC(NC=O)c2ccc(OC)c(OC)c2OC)cc1OC (stereo unspecified)
inactive: [1] 0.4% | [2] -0.1% | [3] -6.95% | [4] -7.8% | [5] -1.5% | [6] 23.9%

CC(=O)c1cccc(N=NN(C)C)c1
inactive: [1] 41% | [2] 36.5% | [3] 58% | [4] 6.35% | [5] 40.2% | [6] 46.8%

CC1CC(C)NC(=S)N1 (stereo unspecified)
inactive: [1] -16.6% | [2] -3.9% | [3] -9.85% | [4] 16.7% | [5] 3.25% | [6] -5.95%

O=C(NCCOC(=O)OCCNC(=O)NC1CCCCC1)NC1CCCCC1
inactive: [1] -12.8% | [2] -30% | [3] 0.9% | [4] 4.1% | [5] 4.1% | [6] -13.5%

CC(=O)c1cccc(NC(=O)Oc2ccc(-c3ccccc3)cc2Cl)c1
active: [1] 99.2% | [2] 99.6% | [3] 99.5% | [4] 98.8% | [5] 99.5% | [6] 99.3%

CC(Br)C(=O)NC(CC(N)=O)C(=O)O (stereo unspecified)
inactive: [1] 1.8% and -8.25% | [2] -15.6% and -16.1% | [3] -9.15% | [4] 4.2% | [5] -14.7% | [6] 23% and -17.1%

COC(=O)[C@@H]1O[C@H]1c1ccccn1
inactive: [1] 7.9% | [2] 1.1% | [3] -7.95% | [4] -5.75% | [5] 8.95% | [6] 0.1%

CCn1c(CCCc2nc3c([nH]2)c(=O)n(C)c(=O)n3C)nc2c1c(=O)n(C)c(=O)n2C
inactive: [1] 6.65% | [2] -38.8% | [3] -45.1% | [4] 33.2% | [5] -40.7% | [6] -15.3%

S=c1nc[nH]c2[nH]cc(Br)c12
inactive: [1] 11.6% | [2] -6.55% | [3] 2.5% | [4] -4.7% | [5] 3.75% | [6] 11.8%

Cc1c2n(c(=O)[nH]c1=O)C1OC(CO)C(O2)C1N=[N+]=[N-] (stereo unspecified)
inactive: [1] -11.1% | [2] -17.6% | [3] -27.2% | [4] -7.55% | [5] -9.65% | [6] -34.6%

N#CCCC(CC#N)N1CCN(CCO)CC1 (stereo unspecified)
inactive: [1] -35.1% | [2] -43.9% | [3] -18.7% | [4] -21.2% | [5] -0.95% | [6] -39.4%

COc1cc(C(=O)c2cc3c(cc2C(=O)O)OCO3)cc(OC)c1OC
inactive: [1] -7.6% | [2] 0.85% | [3] 2.9% | [4] -30.6% | [5] 8.5% | [6] -2.05%

O=C(OC1CCC/C=C\CCCC1)c1ccc(Cl)cc1 (stereo unspecified)
inactive: [1] 1.45% | [2] -4.35% | [3] -16.4% | [4] -2.1% | [5] -1.5% | [6] 2.45%

Cc1cc(CSC(=N)N)c(CSC(=N)N)cc1C
inactive: [1] 9.75% | [2] -3.85% | [3] -2.45% | [4] -4.25% | [5] 4.65% | [6] 2.05%

S=c1c(-c2ccccc2)cnc2sccn12
inactive: [1] 40.9% | [2] 29.8% | [3] 8.3% | [4] -22.6% | [5] 19.8% | [6] 18.4%

O=S1(=O)c2ccccc2Nc2cc3ccccc3cc21
inactive: [1] 6.75% | [2] 2.4% | [3] 0.85% | [4] -11.5% | [5] -2.55% | [6] 6.25%

CC(=O)CSc1c(-c2ccccc2)c(=O)n(-c2ccccc2)c(=S)n1-c1ccccc1
inactive: [1] -3.8% | [2] -10.1% | [3] -13.2% | [4] -2.3% | [5] -8.5% | [6] 3.85%

O=C1OC(c2ccccc2)=C2CCC3CCCCN1C23 (stereo unspecified)
inactive: [1] -2.15% | [2] -29.7% | [3] 12.8% | [4] 23.4% | [5] 34.6% | [6] 9.25%

COC1C(CO)OC(O)C(O)C1O (stereo unspecified)
inactive: [1] -6.75% | [2] 2.25% | [3] -5.2% | [4] -5.45% | [5] -6.9% | [6] 4%

CCN(CC)OC(=O)/C=C/c1ccccc1
inactive: [1] 2.05% | [2] 5.5% | [3] -10.3% | [4] 20.2% | [5] -3.3% | [6] -4.45%
